According to PubChem BioAssay AID463190 (Sanford-Burnham Center for Chemical Genomics, 2010):
About 7,300 (2.2%) of roughly 330,000 compounds were called active.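 Rule for the calls: active = inhibition of at least 40%; inactive = the rest.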 Many of the other results were omitted from the sample, so actives are more common in it than they were.

assay: growth inhibition of tim10-1 ts yeast – luminescence, uHTS, primary screen (AID 463190);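 note: mutant grown at 25 °C; 0% = DMSO wells with yeast and 100% = wells holding no yeast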; details: S. cerevisiae tim10-1 ts strain growth, BacTiter-Glo, 24 h; at 20 µM; active compounds read high

inhibition, active:
COc1ccccc1NC(=O)C1=C(C)Nc2nnnn2C1c1cccc(Br)c1 (centres undefined) 42.4%
CCOc1ccccc1/C=c1\sc2nc(-c3ccco3)nn2c1=O 54.3%
N/C(Cc1ccc([N+](=O)[O-])cc1)=N\OC(=O)COc1ccc2ccccc2c1 68.6%
O=C(NC1CCCCC1)c1ccc(-c2ccc(Cl)cc2)o1 46.1%
O=C(NCCN1C(=O)S/C(=C\c2cccnc2)C1=O)c1cccc(OC(F)F)c1 40.4%
C#CCN1C(=O)C(O)(CC(=O)c2cc(OC)ccc2OC)c2ccccc21 (centres undefined) 41.9%
O=C(CSc1cccc2cccnc12)N/N=C/c1cccnc1 51.7%
COc1ccc2c(c1)C(NS(=O)(=O)OCC(Cl)(Cl)Cl)CCC2 (centres undefined) 45.1%
Cc1onc(NC(=O)c2ccc([N+](=O)[O-])o2)c1Br 42.4%
COc1cc(NS(=O)(=O)c2ccc3ccccc3c2)c2ncccc2c1 40.5%
O=C(Cc1ccc(Cl)c(Cl)c1)Nc1ccc(SC(F)F)cc1 43.5%
O=C1c2cccc3c([N+](=O)[O-])ccc(c23)C(=O)N1CC1CCCO1 (centres undefined) 71.2%
Cc1nc(-c2ccccc2)cn2c1nc1ccccc12 40.7%
Clc1ccccc1CSc1nnc(-c2ccco2)c(-c2ccco2)n1 41.7%
O=C(COc1ccccc1F)NNC(=O)c1ccc(N2CCCCC2)c([N+](=O)[O-])c1 41.3%
COCCNC(=O)/C(C#N)=C/c1cccc(OCc2ccccc2)c1 52.7%
O=S(=O)(Nc1cccc(Oc2ccc(Cl)cc2)n1)c1ccc(F)cc1 43.9%
Cc1nonc1C(=O)N/N=C/c1ccc(O)cc1 51.4%
O=C(COc1ccccc1Cl)N1N=C(c2cccs2)CC1c1ccco1 (centres undefined) 40.8%
O=C(Nc1ccccc1Cl)/C(Cl)=C(\Cl)S(=O)c1ccccc1 (centres undefined) 78.1%

inhibition, inactive:
Cc1ccc([N+](=O)[O-])c(OCCCNCC(C)O)c1 (centres undefined) 2.12%
CCCn1c(SCC(=O)Nc2ccc(C)c(S(=O)(=O)N3CCOCC3)c2)n[nH]c1=O 11.7%
NS(=O)(=O)c1ccc(CCNC(=O)c2nc(CS(=O)(=O)c3ccc(Cl)cc3)no2)cc1 -1.2%
CCN(CC)CCN(C(=O)c1cc(Cl)sc1Cl)c1nc2cc3c(cc2s1)OCO3 36.6%
Cn1nnnc1SCC(=O)NNC(=O)c1ccc(Br)cc1 0.63%
Cc1cc(NCc2ccco2)n2c(nc3ccccc32)c1C#N 7.48%
O=C(Nc1ccncc1)Nc1ccc(F)cc1 -16.8%
COC(=O)C1=C(C)N=C2SC(C)C(=O)N2C1/C=C/c1ccccc1 (centres undefined) 19%
Oc1[nH]c2ccc(Br)cc2c1N=Nc1nn[nH]n1 16.7%
O=C(Nc1ccncc1)c1ccc(Cl)c([N+](=O)[O-])c1 -50.2%
O=C(NCc1ccco1)/C(=C/c1cccc([N+](=O)[O-])c1)NC(=O)c1ccco1 15.4%
Cc1cccc(NC(=O)Nc2cccc(Oc3c(F)c(F)c(F)c(F)c3F)c2)c1 21.3%
CCOC(=O)Cc1csc(NC(=O)COc2ccc3c(C)cc(=O)oc3c2)n1 11.9%
COC(=O)C(C)NC(=O)COc1ccc2ccccc2c1 (centres undefined) 8.45%
Cc1ccc(NC(=O)CCC(=O)N2CCC(c3ccccc3)=N2)cc1S(=O)(=O)N1CCCCC1 -15.3%
O=C1NC[C@@H](c2ccccc2)OC(=O)[C@H](Cc2ccc(F)cc2)CC/C=C/C[C@H]1CC(=O)N(CCO)Cc1ccccc1 3%
CCOC(=O)/C(N=Nc1cc(C(=O)O)cc(C(=O)O)c1)=C(\O)CCl 11%
C/C(=N\Nc1nc(N2CCOCC2)nc(N2CCOCC2)n1)c1ccc([N+](=O)[O-])cc1 14%
COc1ccc(NC(=O)NCCN2CCN(c3ccc(C)cc3)CC2)c(Cl)c1 -2.17%
CC1=C(C(N)=O)C(c2ccc(F)cc2)n2nc(CCCO)nc2N1 (centres undefined) 15.6%
O=C(CSc1ccc(C(F)(F)F)cc1[N+](=O)[O-])NCCOc1ccccc1 8.09%
COc1ccc(CCOC(=O)CNC(=O)c2ccc(Cl)cc2Cl)cc1 18.1%
Cc1cc(C)cc(NC(=O)NC2CCCCCCC2)c1 14.5%
COc1ccc(NC(=O)c2ccccc2[N+](=O)[O-])cc1OC 15.9%
CCCCn1c(CCCNC(=O)CC)nc2ccccc21 0.782%
O=C1N=C2SCCN2/C1=C\c1c(Cl)cccc1Cl -18.2%
COC(=O)c1cc(NC(=O)CC2C(=O)NCCN2C(=O)c2ccc(F)cc2)cc(C(=O)OC)c1 (centres undefined) -15.9%
CCOC(=O)C1CCN(C(=O)COc2cccc3ccccc23)CC1 6.37%
O=C(Nc1nnc(CCN2CCCCC2)s1)c1cccc(Cl)c1 -12.8%
O=C(COC(=O)c1ccccc1Br)Nc1nnc(-c2ccccc2)o1 0.631%
C=CCOC(=O)C1=C(C)N=C2SCCC(=O)N2C1/C=C/c1ccccc1OC (centres undefined) 5.92%
O=Cc1ccc(OCc2cn3ccccc3n2)cc1 -8%
O=C(CSc1ncn[nH]1)N/N=C/c1ccc(F)cc1 -11.2%
O=C(NCCc1ccccc1)C1CCC(Cn2c(=O)c3ccccc3n(Cc3cccnc3)c2=O)CC1 (centres undefined) 15.4%
COc1ccc(NC(=O)COC(=O)CNC(=O)C2CCCCC2)cc1 4.06%
COc1ccc(C(=O)COC(=O)CNC(=O)c2cccs2)cc1Br -2.83%
O=C(CCCN=C1NS(=O)(=O)c2ccccc21)OCC(=O)c1ccc(F)c(F)c1 11.8%
COc1c(C(=O)N2CCCC2)ccc2ccccc12 6%
CCOC(=O)c1c(Cc2ccc(Cl)cc2)c[nH]c1C 29.9%
Cc1cccc(Nc2nc(-c3ccccc3)cs2)n1 -40.5%
CCn1c(CNc2ccc(OC)cc2)nnc1SCC(=O)c1ccc(OC)cc1 25.4%
COc1ccc(NC(=O)CNC(=O)Cc2ccccc2)cc1OC -6.35%
COc1ccc(CNC(=O)COc2ccccc2C(=O)c2cnn(-c3ccccc3)c2)cc1OC 4.14%
O=C(Nc1nnc(SCc2c(Cl)cccc2Cl)s1)c1cccc([N+](=O)[O-])c1 -2.85%
Cc1nc(NC(=O)C2CCCCC2)sc1C 25.4%
C=C(C)c1cccc(C(C)(C)NC(=O)NCCN(CC)CC)c1 15.8%
CCCn1nnc2sc3c(c2c1=O)CCC(C)C3 (centres undefined) 9.67%
Cc1cccc(Nc2ccccc2C(=O)NCc2ccco2)c1C 29.9%
COc1ccccc1N(CCOc1ccccc1)S(=O)(=O)c1ccccc1 7.59%
COc1ccc(N(CC(=O)Nc2cc(OC)ccc2OC)S(=O)(=O)c2c(C)noc2C)cc1 29.9%
O=C(NCc1ccccc1Cl)C1CCC(CNc2c(N3CCCCC3)c(=O)c2=O)CC1 (centres undefined) -8.66%
CCOC(=O)CN1CC23C=CC(O2)C(C(=O)Nc2ccc(F)cc2)C3C1=O (centres undefined) 3.99%
COC(=O)C1(CCSC)NC(c2ccc(OC)cc2OC)C2C(=O)N(c3cccc(C(C)=O)c3)C(=O)C21 (centres undefined) 8.92%
CCCC(C)C(=O)NCc1ccncc1 (centres undefined) 27.9%
ON=C1/C(=N\O)CC2(C/C1=N/O)OCCO2 -13.1%
CCCCOc1ccc(C(=O)NCC(=O)OCC(=O)N2CCN(S(=O)(=O)c3ccc(C)cc3C)CC2)cc1 15.7%
CN1CCN(c2cc(=O)n(-c3ccc(Cl)cc3)c(=O)[nH]2)CC1 -20.5%
Oc1c(CN2CCCC2)cc(COCc2ccccc2)c2cccnc12 14.6%
CN(C(=O)CSc1nnc(Nc2ccccc2)s1)C1CCS(=O)(=O)C1 (centres undefined) 8.97%
CCOC(=O)c1c(C)oc2cc(Br)c(OCC(N)=O)cc12 1.54%
Cc1ccc(OCC(=O)Nn2cnc3ccccc32)cc1 1.81%
Cn1c(=O)c(C(=O)Nc2ncccn2)c(O)c2ccccc21 25.2%
O=C(Nc1cccc2cccnc12)c1cccc(Cl)c1 20.4%
Cc1[nH]c2ccccc2c1/C=C(/C#N)C(=O)NC(C)C 20.4%
COc1ccc(C(=O)C2CCCN(C(=O)c3ccc(OC)o3)C2)c(C)c1 (centres undefined) 20.5%
O=S(=O)(c1ccc(Br)cc1)c1nc(-c2ccccc2)oc1N1CCOCC1 19.8%
Cn1c(Cc2cccs2)nnc1SCC(=O)Nc1ccccc1 10.8%
CC(C)c1nc(SCC(=O)Nc2cccc(C(=O)O)c2)c2c3c(sc2n1)CCCC3 10.1%
Cc1ccc(Oc2ccc3c(c2)C(=O)N(c2cccc4cccnc24)C3=O)cc1 18.3%
CCc1nc2nc(C)c(NS(=O)(=O)c3ccc4c(c3)CCCC4)c(=O)n2[nH]1 -10.4%
CCc1cc(C(=O)c2ccc(OC)cc2)c(NC(=O)CN2CCN(C)CC2)s1 17.7%
CC(=O)NCCNC(=O)c1cc(-c2cccc3ccccc23)nc2ccccc12 3.15%
Cc1nc(NC(=O)c2cccc(Cl)c2)sc1-c1csc(Nc2cccc(Cl)c2)n1 -8.28%
CN1CN(C)c2ccc([N+](=O)[O-])c3cccc1c23 9.35%
